Shown are actives, neighbours in structure and some others; about 3.1% of the full set was active somewhere.
LMP1 NFkB inh = inhibitors of Epstein-Barr LMP1-induced NF-kappaB reporter | inhibition, % at 12.5 µM | LMP1-induced NF-kappaB luciferase reporter cells, luminescence | 350,000 compounds, 0.69% hits; in the data active means inhibition above about 41%;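 further: 0% = neutral control wells and 100% = reference inhibitor control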
PAX8 reporter = lowers PAX8-driven luciferase in RMG-I cells; RMG-I TPO-luciferase reporter, SteadyGlo, 24 h; inhibition, % at 12.6 µM; 360,000 compounds, 1.2% hits; AID 652154;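 active means mean replicate inhibition at least 60% with every replicate also reaching 60%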;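 further: luciferase light reporting Pax8 driven TPO promoter activity; plate controls were median of neutral control wells for no effect and mitoxantrone controls for full effect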
LGR2 inh = blocks bursicon-induced cAMP signaling via Drosophila LGR2; 380,000 compounds, 0.35% hits; HEK293 LGR2, CRE-luciferase, bursicon-stimulated, 4 h; inhibition, % at 9.99 µM;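 active means drop in luminescence signal, shown as inhibition above about 50% in the replicate tests, limit read from the data, passing the limit was not always enough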;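 further: agonist challenge used bursicon conditioned medium at about half maximal strength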
TROY signal inh = TROY signaling inhibition. Q293 LMP1-TROYcd NF-kB luciferase reporter, 4 h. inhibition, % at 10 µM. 360,000 compounds, 0.98% hits;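 active means compounds whose plate-normalised and pattern-corrected inhibition of the luciferase reporter signal at the single screening dose is 50% or more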
TWEAK Fn14 block = TWEAK-Fn14 signaling inhibition; 360,000 compounds, 2% hits; TWEAK-stimulated Fn14 reporter cells, luciferase luminescence, 8 h; inhibition, % at 10 µM; in the data active means inhibition above about 50%
EWS-Fli block = EWS/Fli transcriptional activity inhibition; AID 651661; inhibition, % at 12.6 µM; A673 NR0B1-luciferase reporter, viability-normalised; 350,000 compounds, 0.67% hits;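 active means mean inhibition of at least 50% after viability correction, with every replicate also passing that limit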;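 further: firefly luciferase signal divided by Alamar Blue viability fluorescence both relative to DMSO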
Starred values were filed as active, the others as inactive; ? = inconclusive; . = not tested or not shown.

SMILES	LMP1 NFkB inh	PAX8 reporter	LGR2 inh	TROY signal inh	TWEAK Fn14 block	EWS-Fli block
Cc1cc(-c2ccc(C(C)C)c(S(=O)(=O)N3CCN(c4ccccn4)CC3)c2)on1	-6	47	13	14	8	.
C[C@@H]1CN([C@H](C)CO)C(=O)c2cccc(NC(=O)c3nc4ccccc4s3)c2O[C@H]1CN(C)C(=O)Nc1ccc(C(F)(F)F)cc1	.	.	-12	.	.	-7
Cc1ccc(Nc2nc3nonc3[nH]c2=O)cc1Cl	1	-9	37	41	59*	-1
CC(C)(C)c1nc(SCC(=O)c2ccccc2)c2ccccc2n1	-8	-149	-90	13	1	-67
Cc1cc(C(=O)CCl)c(C)n1CCc1ccccc1	.	32	8	.	.	75*
O=C(c1ccc(F)cc1)N1CCCCN2[C@H](CO)[C@@H](c3ccc(-c4ccc(F)cc4)cc3)[C@@H]2C1	.	24	.	.	.	-1
C[C@@H]1CCCCO[C@@H](CN(C)S(=O)(=O)c2ccc(F)cc2)[C@H](C)CN([C@@H](C)CO)C(=O)c2cc(NC(=O)NC3CCCCC3)ccc2O1	.	5	-3	.	.	-6
Cc1ccccc1S(=O)(=O)N1CC[C@@H]2[C@H](CO)Nc3ccc(C#Cc4ccccc4)cc3[C@@H]21	.	4	14	.	.	8
COc1ccc(OC)c(Nc2c3c(nc4ccccc24)CCC3)c1	25	35	-19	6	-32	57*
COc1cc(NC(=S)N2CCCC(CO)C2)cc(OC)c1 (stereo not drawn)	-4	-20	-22	-37	62*	-5
Cc1ccc(NC(=O)c2cc3ccccc3oc2=N)cc1	50*	-5	89*	38	98*	69*
CN1CCN(C(=O)C[C@@H]2C=C[C@H](NC(=O)Nc3ccccc3F)[C@H](CO)O2)CC1	.	-7	2	.	.	-5
O=[N+]([O-])c1ccc(CS(=O)c2ccccc2)cc1 (stereo not drawn)	8	-1	.	0	10	-11
COc1ccc(C#Cc2ccc3c(c2)[C@]2(C(=O)N3)[C@H](c3ccccc3OCCO)N3[C@H](c4ccccc4)[C@H](c4ccccc4)OC(=O)[C@H]3[C@@H]2C(=O)NC[C@H](O)c2ccccc2)cc1	.	89*	.	.	.	3
COc1ccc(C2C(O)C(c3c[nH]c4ccccc34)=NN2C(=O)CCl)cc1 (stereo not drawn)	-19	117*	23	-26	94*	62*
C[C@H]1CCCCO[C@H](CN(C)Cc2ccc3c(c2)OCO3)[C@@H](C)CN([C@@H](C)CO)C(=O)c2cc(NC(=O)Nc3ccc(C(F)(F)F)cc3)ccc2O1	.	67*	-7	.	.	75*
C[C@@H]1CCCCO[C@H](CN(C)Cc2ccc3c(c2)OCO3)[C@@H](C)CN([C@H](C)CO)C(=O)c2cc(NS(C)(=O)=O)ccc2O1	.	-2	-3	.	.	17
COc1ccc(CCN2C(=O)c3cccc4c(C(=O)N5CCCCC5)ccc(c34)C2=O)cc1OC	10	12	102*	57*	78*	11
CN1CCN(C(=O)C[C@H]2CC[C@@H]3[C@H](COC[C@H](O)CN3S(=O)(=O)c3cccc(F)c3)O2)CC1	.	-8	10	.	.	4
CCOC(=O)C/C(C)=N\Nc1nc(-c2ccccc2)cs1	-6	4	-4	40	51*	-8
CN(C)c1ccc(C=c2c3ccccc3n3c2cc(-c2ccc(Cl)cc2)[n+]3C)cc1	22	78*	29	62*	54*	9
O=c1/c(=C\c2cccn2-c2ccccc2)sc2nc3ccccc3n12	-19	-141	.	45	61*	.
O=C(Cc1ccccc1)N1CC[C@@H]2[C@H]1c1cc(Br)ccc1N[C@@H]2CO	.	-6	28	.	.	-5
COCC#Cc1ccc2c(c1)O[C@@H](CN(C)C)[C@@H](C)CN([C@H](C)CO)S2(=O)=O	.	-8	1	.	.	-12
CCn1c(SCC(=O)N/N=C/c2ccc(OC)c(OC)c2)nc2ccccc21	16	.	-40	-4	10	.
SMILES	LMP1 NFkB inh	PAX8 reporter	LGR2 inh	TROY signal inh	TWEAK Fn14 block	EWS-Fli block
C=C1C(=O)c2sccc2C(c2ccc(OC)c(OC)c2)C1COC(C)=O (stereo not drawn)	79*	115*	106*	69*	100*	77*
COc1cccc(-c2cnc3c(NC=O)cc(-c4cccc(NC(C)=O)c4)cn23)c1	.	12	-49	61*	30	8
CC1=NN(C(C#N)c2c(C)nn(Cc3ccccc3)c2C)C(C)(C)C1 (stereo not drawn)	57*	15	5	-7	-4	.
Cc1c(/C=N/NC(=O)c2ccccc2O)c2ccccn2c1C(=O)c1ccc(F)cc1	8	26	?	51*	66*	-2
C=CCC[C@@H](Cc1ccc(F)cc1)C(=O)OC[C@@H](NC(=O)[C@H](CC=C)CC(=O)N(CCO)Cc1ccccc1)c1ccccc1	9	54	43	13	56*	4
Cc1ccc(-c2cc3onc(-c4ccccc4)c3c(=O)n2C)cc1	38	-72	85*	89*	102*	80*

From PubChem BioAssay
